# Assay results from PubChem BioAssay (NCATS).
# Several values for one entry are separate records, joined by “and”; a condition that tells them apart may be missing. Equal values may be shown once. Unmarked numbers belong to inactive results. Calls come from the whole dose curve; as a rule, active = well fitted activation curve with a large enough effect; inconclusive = small, poorly fitted or top-dose-only effect; inactive = flat fitted curve, though single readings scatter.
# Biological target: Peroxisome proliferator-activated receptor alpha (Homo sapiens) (UniProt Q07869)
# Assay: qHTS assay for small molecule agonists of the peroxisome proliferator-activated receptor alpha (PPARalpha) signaling pathway (AID 651778); note: % of control where 0% means no effect
# Conditions: PathHunter PPARalpha complementation, chemiluminescence, 6 h; active compounds read high
# In short: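 Cells plated at 2,000/well and held overnight at 37 C, 5% CO2, then compound added by pin tool for 6 hr; after PathHunter detection reagent and 60 min at room temperature, chemiluminescence from enzyme complementation was read.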
# Chain of Peroxisome proliferator-activated receptor alpha (Homo sapiens) (Q07869 whole entry, looked up): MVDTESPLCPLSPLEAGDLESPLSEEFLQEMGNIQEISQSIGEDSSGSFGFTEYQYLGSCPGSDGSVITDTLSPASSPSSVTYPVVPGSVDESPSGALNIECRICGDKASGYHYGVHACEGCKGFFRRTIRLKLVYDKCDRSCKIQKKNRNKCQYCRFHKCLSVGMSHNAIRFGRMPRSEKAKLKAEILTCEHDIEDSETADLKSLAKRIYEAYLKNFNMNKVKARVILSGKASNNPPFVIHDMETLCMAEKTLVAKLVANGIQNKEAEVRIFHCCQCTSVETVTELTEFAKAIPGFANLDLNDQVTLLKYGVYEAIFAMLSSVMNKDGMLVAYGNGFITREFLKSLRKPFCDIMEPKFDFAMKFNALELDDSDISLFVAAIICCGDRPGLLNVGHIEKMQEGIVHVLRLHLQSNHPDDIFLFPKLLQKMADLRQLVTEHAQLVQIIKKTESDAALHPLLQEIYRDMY
row,Compound,max response
1,CC(C#N)CCC#N (stereo not drawn),-3.28%
2,Nc1cc(Cl)ccc1Cl,-1.24%
3,Nc1cccc(Cl)c1,0.632%
4,ClCc1ccccc1,3.28%
5,CCC/C=N/O,-3.79%
6,C=CCOCC1CO1 (stereo not drawn),11.4%
7,c1ccoc1,0.928%
8,Clc1ccccc1,-0.13%
9,ClC(Cl)(Cl)C(Cl)(Cl)Cl,-2.99%
10,CCOC(=O)C1OC1(C)c1ccccc1 (stereo not drawn),4.47%
11,C/C=C/CC#N,-3.98%
12,ClC(Cl)C(Cl)Cl,-3.31%
13,C=CCCl,-5.35%
14,Brc1cccc(-c2ccccc2)c1,-1.43%
15,C=CCO,-7.9%
16,Nn1cnnc1,-0.452%
17,BrCCc1ccccc1,-3.08%
18,Cc1ccccc1[N+](=O)[O-],2.03%
19,CCCCOC(=O)c1ccccc1N,-4.62%
20,Clc1cc(Cl)c(Cl)c(Cl)c1,-0.217%
21,Cc1ccc(N)c(C)c1,-4.17%
22,C1CC2OC2CC1C1CO1 (stereo not drawn),-1.95% and -1.6%
23,CN(C)C(=O)Cl,-4.05%
24,CC(=O)NNc1ccccc1,-1.86%
25,Cc1ccc(N=C=O)cc1N=C=O,-6.43% and 0.39%
26,O=C(Cl)OCc1ccccc1,0.201%
27,C=CC(=O)OC,-1.74%
28,CCN(CC)N=O,2.1%
